Screening results deposited in PubChem by National Center for Advancing Translational Sciences (NCATS).
Hits are enriched below; roughly 5% of the tested compounds scored in any of these assays.
TbPYK inhibitor – qHTS of Trypanosoma Brucei Inhibitors. pyruvate kinase (Trypanosoma brucei), Q57TT1. AID 624173, 2012. TbPYK enzyme, Kinase-Glo Plus ATP luminescence, 45 min. 410,000 tested, 0.12% active. Potency, µM (highest dose often 76.8 µM), without a hit: top-dose activity, negative = inhibition, hits mostly inhibitors; further: potency means the concentration at half of the fitted maximal effect; nearly all actives have a fitted effect of over 50% in size
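Enzyme and substrate buffer are dispensed first and compound is pin-transferred. ADP at 130 uM final then starts the reaction, which runs 45 min at room temperature. Detection reagent is added for 10 min before luminescence is imaged.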
VACV Venus inh – qHTS for Stage-Specific Inhibitors of Vaccinia Orthopoxvirus: Venus Reporter Primary qHTS; Vaccinia virus Venus reporter expression, fluorescence; Potency, µM (series often up to 36.5 µM), without a hit: top-dose activity change, negative = inhibition, most hits filed as inhibitors; 330,000 tested, 0.46% active; AID 720580, 2013; calls by dose curve; tested in A549 cells; further: potency means the concentration at half of the fitted maximal effect; nearly all actives have a fitted effect of over 30% in size
HCMV inh – qHTS Assay for inhibitors of the human cytomegalovirus (HCMV); HFF cells, HCMV-luciferase reporter, 72 h; stronger effect = lower value; activity change, negative = inhibition, % at 57.5 µM; 410,000 tested, 4.5% active; AID 1259415, 2018; in the data active means activity change below about -60%; inconclusive means no clear call, values can overlap the other calls; inactive means above about -39%
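Steps: HFFs plated, 16 h 37C; compounds added; HCMV-luciferase added to MOI 1 PFU/cell; 72 h 37C; OneGlo reagent, 5 min room temperature; luminescence read, normalized to controls.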
LmPK inhibitor – qHTS Assay for Inhibitors of Leishmania Mexicana Pyruvate Kinase (LmPK) | Q27686 | purified LmPK, Kinase-Glo ATP luminescence, 1 h | Potency, µM (titrated, usually from 57.5 µM), without a hit: at the top dose activity change, negative = inhibition, hits mostly inhibitors | 290,000 tested, 0.37% active | AID 1721, 2009; further: potency means the concentration at half of the fitted maximal effect
Target sequence (Q27686 whole entry, looked up): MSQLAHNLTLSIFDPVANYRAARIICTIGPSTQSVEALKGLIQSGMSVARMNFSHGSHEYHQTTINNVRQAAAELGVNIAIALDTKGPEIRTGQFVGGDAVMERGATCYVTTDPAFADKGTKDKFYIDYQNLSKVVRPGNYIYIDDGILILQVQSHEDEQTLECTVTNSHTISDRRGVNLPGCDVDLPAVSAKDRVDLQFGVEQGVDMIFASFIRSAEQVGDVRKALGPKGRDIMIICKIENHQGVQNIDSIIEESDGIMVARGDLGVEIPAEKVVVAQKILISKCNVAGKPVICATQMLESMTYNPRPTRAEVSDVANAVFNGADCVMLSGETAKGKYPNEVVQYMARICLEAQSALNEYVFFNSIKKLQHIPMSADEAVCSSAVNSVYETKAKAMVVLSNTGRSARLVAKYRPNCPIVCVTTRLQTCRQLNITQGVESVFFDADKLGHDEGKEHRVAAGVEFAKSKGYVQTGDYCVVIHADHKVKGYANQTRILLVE
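Purified LmPK (0.1 nM) with 0.5 mM PEP and 0.1 mM ADP in imidazole buffer pH 7.2 with MgCl2/KCl, 1 h at room temperature. ATP formed was read by luciferase luminescence and normalized to no-enzyme and uninhibited controls.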
Vaccinia mCherry – qHTS for Stage-Specific Inhibitors of Vaccinia Orthopoxvirus: mCherry Reporter Primary qHTS. Vaccinia virus mCherry reporter infection, fluorescence. Potency, µM (highest dose often 36.5 µM), for the others: top-dose activity change, negative = inhibition, actives largely listed as inhibitors. 310,000 tested, 0.63% active. AID 720579, 2013; calls by dose curve; tested in A549 cells; further: potency means the concentration at half of the fitted maximal effect; nearly all actives have a fitted effect of over 35% in size
* hit, by the source's call; i = inactive; ? = inconclusive; · = no result given; [ ] = remark or other dose. Unless noted, the call rests on the fitted dose curve; in most records, active means well fitted curve in the direction sought with a large enough effect; inconclusive means small, poorly fitted or top-dose-only effect, or another doubt; inactive means no such curve, though single readings can be large; an effect the other way counts as inactive or inconclusive. On the % scale 0 is the no-effect control and ±100 the full control effect.

SMILES	TbPYK inhibitor	VACV Venus inh	HCMV inh	LmPK inhibitor	Vaccinia mCherry
O=C(NC1CCSC1=O)c1ccc(Oc2ccc(F)cc2)nc1 (stereo unspecified)	9%	-19%	-28	-6%	·
Cc1ccc(NC(=O)CCOc2ccccc2)cc1	6%	3%	20	0%	-4%
CCCC(C)NC(=S)NC(=O)c1cc(S(=O)(=O)N2CCOCC2)ccc1C (stereo unspecified)	-15%	-23%	-70*	0%	-11%
CC(C)c1nc2ccc(C(=O)Nc3ccccc3F)cc2o1	2%	?	-63*	·	?
CN[C@H]1CCc2cc(OC)c(OC)c(OC)c2-c2ccc(N(C)CC(OC)OC)c(=O)cc21	4%	·	-74*	-12%	·
CCOc1ccc(NC(=S)Nc2ccc(OCC)cc2)cc1	-10%	-23%	-100*	-8%	-4%
CCN(CC)CCCNC(=O)c1sc2ncn(CC(=O)Nc3ccc(C)c(Cl)c3)c(=O)c2c1C	-7%	-21%	-63*	2%	9%
Cc1nc2c(-c3ccccc3)c(C)nn2c(C)c1CCC(=O)NCc1ccco1	1%	-17%	-98*	6%	-5%
CC(C)CN(C(=O)COC(=O)c1ccc(Br)cc1)c1c(N)n(Cc2ccccc2)c(=O)[nH]c1=O	-6%	13µM*	-10	·	?
O=C(CN1CCCCC1)N/N=C/c1cccc(Cl)c1	0%	-7%	2	4%	-29%
O=C(CCSc1nnc(-c2ccccc2)o1)N1CCOCC1	-5%	-4%	-7	-8%	2%
O=C(Cc1ccc2c(c1)OCO2)N1CCOc2ccc(CN3CCOCC3)cc2C1	·	12%	·	·	-3%
Cc1ccccc1NC(=O)c1ccc(-c2ccc(Cl)cc2Cl)o1	1%	?	-11	1%	·
CCN(CC(=O)Nc1ccc(NC(C)=O)cc1)C(=O)Cc1ccccc1F	0%	2%	-4	4%	-10%
COc1ccccc1/C=C/c1nc(C#N)c(NCCc2ccccc2)o1	1%	1%	-7	·	-1%
O=C(C[C@H]1C[C@H](C(=O)N2CCOCC2)[C@@]2(CCC3CCCC3)c3[nH]c4cc(-c5ccco5)ccc4c3CCN2C1=O)NCC12CC3CC(CC(C3)C1)C2	3%	?	-14	·	?
CCc1ccc(CNCc2c(C(=O)O)n(Cc3cccc(F)c3)c3cc(OC)ccc23)cc1	-2%	?	?	·	?
COc1ccc(C)cc1NC(=O)Cn1c(=O)c(C(F)(F)F)nc2ccccc21	0%	4%	11	·	-2%
CCCCCCCCNC(C)C(O)c1ccc(SC(C)C)cc1 (stereo unspecified)	2%	?	-82*	5%	-3%
Cc1ccc(S(=O)(=O)NCC(=O)N(c2ccccc2)C(C(=O)NCc2ccccc2)c2ccco2)cc1 (stereo unspecified)	-3%	?	-86*	2%	-10%
CC(C)c1ccc(/C=C2\SC(=S)N(CCC(=O)N3CCCCC3CCO)C2=O)cc1 (stereo unspecified)	0%	·	-100*	-7%	·
C[C@H](CO)N1C[C@H](C)[C@@H](CN(C)C(=O)NC2CCCCC2)Oc2c(NC(=O)C3CC3)cccc2C1=O	0%	-18%	-100*	·	i
COC(=O)c1sccc1NC(=O)Nc1ccccc1F	?	-12%	9	14µM*	i
CSc1ncc(Cl)c(C(=O)Nc2ccc(S(=O)(=O)N3CCC(C)CC3)cc2)n1	2%	-19%	-77*	·	-30%
